Results: PubChem BioAssay
For part of these data: Potency and affinity values are given separately. Calls of active or inactive are those of the source. A call without a number means that no potency is given here. Unless noted, the rule behind the calls is not given here.

What was measured:
[1] = antimalarial activity against Dd2 strain (AID 2302;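 active = growth inhibition above 50% at the single 2 µM test dose, taken to imply half-maximal potency below 2 µM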); details: P. falciparum Dd2 in RBCs, LDH growth readout, 72 h; at 2 µM; active compounds read high
[2] = HepG2 cytotoxicity, primary screen, cytotoxicity control for P. falciparum antimalarial project, cell-based, ATP luminescence (AID 2303;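 active = inhibition above 50%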); details: HepG2 viability, 24-48 h, at 10 µM, active compounds read high
[3] = biological target: L-lactate dehydrogenase (Plasmodium falciparum (isolate CDC / Honduras)) (UniProt Q27743); test: PfLDH activity inhibition – cell lysate, 3D7 strain, counter-screen for P. falciparum growth inhibition project (AID 2304); details: P. falciparum 3D7 crude extract, LDH APAD/NBT absorbance; at 2 µM; active compounds read high
L-lactate dehydrogenase (Plasmodium falciparum (isolate CDC / Honduras)), sequence (Q27743 whole entry, looked up): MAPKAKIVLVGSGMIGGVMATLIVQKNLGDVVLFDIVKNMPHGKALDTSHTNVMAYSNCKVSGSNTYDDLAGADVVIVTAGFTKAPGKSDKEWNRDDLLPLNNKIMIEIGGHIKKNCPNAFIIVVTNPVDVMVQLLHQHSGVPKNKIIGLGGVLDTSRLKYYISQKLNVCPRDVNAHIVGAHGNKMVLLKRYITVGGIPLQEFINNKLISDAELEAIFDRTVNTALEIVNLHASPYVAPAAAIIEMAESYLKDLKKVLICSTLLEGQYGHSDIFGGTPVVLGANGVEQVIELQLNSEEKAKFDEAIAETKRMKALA

[4] = inhibition of 3D7 malaria parasite growth – strain 3D7 (AID 2306); details: P. falciparum 3D7 erythrocytic growth, LDH absorbance, 72 h; at 2 µM; active compounds read high
[5] = biological target: Calcium-dependent protein kinase 1 (Plasmodium falciparum (isolate 3D7)) (UniProt P62344); test: PfCDPK1 kinase inhibitors, biochemical, TCAMS library (AID 1159585; cut-off not given, nearly all actives have IC50 up to about 0.98 µM;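 note: inhibitors leave more ATP so luminescence rises with inhibition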); details: recombinant PfCDPK1, Kinase-Glo ATP depletion luminescence
Calcium-dependent protein kinase 1 (Plasmodium falciparum (isolate 3D7)), sequence (P62344 whole entry, looked up): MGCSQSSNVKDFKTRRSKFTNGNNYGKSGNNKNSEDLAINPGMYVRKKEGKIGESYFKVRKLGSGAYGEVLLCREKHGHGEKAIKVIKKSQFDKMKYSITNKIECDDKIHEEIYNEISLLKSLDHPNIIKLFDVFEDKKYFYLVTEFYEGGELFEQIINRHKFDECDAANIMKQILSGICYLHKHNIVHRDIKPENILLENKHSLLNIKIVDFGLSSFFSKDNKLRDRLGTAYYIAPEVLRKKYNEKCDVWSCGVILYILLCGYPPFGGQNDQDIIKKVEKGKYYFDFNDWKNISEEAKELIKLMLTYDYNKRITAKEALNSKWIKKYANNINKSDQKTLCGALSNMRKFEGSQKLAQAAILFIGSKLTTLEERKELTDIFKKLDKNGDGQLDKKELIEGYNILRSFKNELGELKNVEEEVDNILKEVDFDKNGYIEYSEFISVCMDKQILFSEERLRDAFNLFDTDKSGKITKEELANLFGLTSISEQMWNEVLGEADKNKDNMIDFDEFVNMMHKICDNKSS

[6] = biological target: Plasmodium falciparum protein kinase 6 (PK6, PF3D7_1337100) (UniProt Q8IDW1); test: PfPK6 kinase inhibitors, biochemical, TCAMS library (AID 1159586); details: recombinant PfPK6, Kinase-Glo ATP depletion luminescence
Plasmodium falciparum protein kinase 6 (PK6, PF3D7_1337100), sequence (Q8IDW1 1-305): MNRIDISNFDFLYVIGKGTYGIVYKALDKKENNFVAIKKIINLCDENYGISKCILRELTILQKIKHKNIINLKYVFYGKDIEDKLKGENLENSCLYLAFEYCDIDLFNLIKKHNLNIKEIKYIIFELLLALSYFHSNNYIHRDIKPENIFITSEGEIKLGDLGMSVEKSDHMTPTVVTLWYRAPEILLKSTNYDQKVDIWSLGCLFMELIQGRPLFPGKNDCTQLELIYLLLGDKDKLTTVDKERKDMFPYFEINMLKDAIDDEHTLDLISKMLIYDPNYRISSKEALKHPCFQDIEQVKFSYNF

[7] = biological target: Protein kinase 7 (PK7), Plasmodium falciparum 3D7 (PF3D7_0213400) (UniProt Q7YTF7); test: inhibition of Plasmodium PK7 catalytic activity – biochemical, TCAMS antimalarial set, Kinase-Glo luminescence (AID 1159587); details: recombinant PfPK7, Kinase-Glo ATP depletion luminescence
Protein kinase 7 (PK7), Plasmodium falciparum 3D7 (PF3D7_0213400), sequence (Q7YTF7 1-343): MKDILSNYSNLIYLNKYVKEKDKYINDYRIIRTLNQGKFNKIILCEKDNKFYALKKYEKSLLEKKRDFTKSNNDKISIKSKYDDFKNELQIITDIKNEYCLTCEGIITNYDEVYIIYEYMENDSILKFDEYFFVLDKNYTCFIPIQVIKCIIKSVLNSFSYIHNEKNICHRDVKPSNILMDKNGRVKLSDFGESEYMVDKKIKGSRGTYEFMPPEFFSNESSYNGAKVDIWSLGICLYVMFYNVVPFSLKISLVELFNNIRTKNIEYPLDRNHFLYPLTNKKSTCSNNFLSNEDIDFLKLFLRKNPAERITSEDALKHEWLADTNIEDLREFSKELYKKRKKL

[8] = biological target: Calcium-dependent protein kinase 4 (Plasmodium falciparum (isolate 3D7)) (UniProt Q8IBS5); test: PfCDPK4 kinase inhibitors, biochemical, TCAMS library (AID 1159588; cut-off not given, nearly all actives have IC50 up to about 0.91 µM); details: recombinant PfCDPK4, Kinase-Glo ATP depletion luminescence
Calcium-dependent protein kinase 4 (Plasmodium falciparum (isolate 3D7)), sequence (Q8IBS5 whole entry, looked up): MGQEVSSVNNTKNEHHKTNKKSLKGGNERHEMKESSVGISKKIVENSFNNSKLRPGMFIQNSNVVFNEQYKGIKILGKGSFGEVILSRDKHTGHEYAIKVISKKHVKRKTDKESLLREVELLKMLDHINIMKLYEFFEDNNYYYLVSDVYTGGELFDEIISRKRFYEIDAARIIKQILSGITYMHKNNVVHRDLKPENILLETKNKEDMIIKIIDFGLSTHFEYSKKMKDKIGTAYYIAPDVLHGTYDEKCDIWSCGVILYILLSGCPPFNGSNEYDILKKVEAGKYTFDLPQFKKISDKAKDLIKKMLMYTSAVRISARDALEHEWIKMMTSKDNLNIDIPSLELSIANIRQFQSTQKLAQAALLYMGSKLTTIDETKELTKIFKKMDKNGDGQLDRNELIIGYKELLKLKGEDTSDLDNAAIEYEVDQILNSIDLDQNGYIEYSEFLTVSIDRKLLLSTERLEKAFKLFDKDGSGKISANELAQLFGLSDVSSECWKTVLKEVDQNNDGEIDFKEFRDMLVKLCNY

SMILES | growth inhibition [1] | inhibition [2] | inhibition [3] | growth inhibition [4] | outcome [5] | outcome [6] | outcome [7] | outcome [8]
CCOC(=O)c1ccc(N2CCCCC2)c(NC(=O)C(Cl)(Cl)Cl)c1 | 97% (active) | 11% (inactive) | 1% (inactive) | 96% (active) | inactive | inactive | inactive | inactive
O=C(Cn1c(CCc2cccc(F)c2F)nc(=O)c2ccccc21)N(CCCN1CCCCC1)Cc1ccc(-c2ccc(C(F)(F)F)cc2)cc1 | 94% (active) | 100% (active) | -2% (inactive) | 103% (active) | inactive | inactive | inactive | inactive
O=C(Cn1c(CCc2cccc(F)c2F)nc(=O)c2ccccc21)N(CCN1CCCC1)Cc1ccc(-c2ccc(C(F)(F)F)cc2)cc1 | 37% (inactive) | 63% (active) | -1% (inactive) | 101% (active) | inactive | inactive | inactive | inactive
Cc1nc(-c2ccc(-c3ccc(NC(=O)Nc4ccc(I)c(OCCN(C)C)c4)cc3)c(C)c2)no1 | 92% (active) | 47% (inactive) | 2% (inactive) | 101% (active) | inactive | inactive | inactive | inactive
OC1(c2ccc(Br)cc2)CCN(C2CCN(Cc3ccccc3)CC2)CC1 | 18% (inactive) | 8% (inactive) | 8% (inactive) | 100% (active) | inactive | inactive | inactive | inactive
CCOC(=O)C(NC(=O)Cc1ccccc1)C(C)C (configuration not stated) | 98% (active) | 39% (inactive) | 4% (inactive) | 96% (active) | inactive | inactive | inactive | inactive
CC(C)C(=O)ONC1=NC(C)(C)N(OCCCOc2cc(Cl)c(Cl)cc2Cl)C(NOC(=O)C(C)C)=N1 | 93% (active) | 64% (active) | -9% (inactive) | 92% (active) | inactive | inactive | inactive | inactive
C[C@@H](NC(=O)c1nn(-c2ccc(Cl)cc2)c(=O)c2ccccc12)C(C)(C)C | 20% (inactive) | 7% (inactive) | -2% (inactive) | 95% (active) | inactive | inactive | inactive | inactive
Cc1onc(-c2c(Cl)cccc2Cl)c1C(=O)NC1=NC(C)(C)ON1c1ccccc1 | 36% (inactive) | 6% (inactive) | 1% (inactive) | 97% (active) | inactive | inactive | inactive | inactive
Cn1nc(C(F)(F)F)c(-c2ccc(Br)cc2)c1NC(=O)Cc1ccccc1F | 100% (active) | 6% (inactive) | -1% (inactive) | 102% (active) | inactive | inactive | inactive | inactive
O=C(c1cc(-c2ccccc2O)on1)N1CCN(C(c2ccccc2)c2ccccc2)CC1 | 88% (active) | 12% (inactive) | 1% (inactive) | 97% (active) | inactive | inactive | inactive | inactive
CCCN(CCC)CCCNc1ccc(C(=O)Nc2ccc(C(C)C)cc2)cc1[N+](=O)[O-] | 38% (inactive) | 17% (inactive) | -8% (inactive) | 98% (active) | inactive | inactive | inactive | inactive
O=C(c1ccco1)N1CCN(c2ccc([N+](=O)[O-])c(NC3CC3)c2)CC1 | 99% (active) | -8% (inactive) | 0% (inactive) | 101% (active) | inactive | inactive | inactive | inactive
O=C(Nc1ccc(-c2nc3ccc(NC(=O)c4ccc(Br)cc4)cc3[nH]2)cc1)c1ccc(Br)cc1 | 4% (inactive) | 40% (inactive) | 3% (inactive) | 98% (active) | inactive | inactive | inactive | inactive
Cc1nn(-c2ccccc2)c2c1C(c1ccc(C(C)C)cc1)N1C(=N2)N(Cc2ccccc2)c2ccccc21 (configuration not stated) | 37% (inactive) | 7% (inactive) | -7% (inactive) | 95% (active) | inactive | inactive | inactive | inactive
CCC(C)c1ccc(-n2c(Nc3ccccc3)nc3cc(S(N)(=O)=O)ccc32)cc1 (configuration not stated) | 28% (inactive) | 0% (inactive) | 4% (inactive) | 88% (active) | inactive | inactive | inactive | inactive
CN1CCN(CCCN(Cc2ccc(-c3cccc(CNCc4ccc5c(c4)OCO5)c3)cc2)C(=O)CCC2CCCC2)CC1 | 85% (active) | 24% (inactive) | -5% (inactive) | 92% (active) | inactive | inactive | inactive | inactive
CCOC(=O)N(C)/N=C/[C@H](CCc1ccccc1)NC(=O)[C@H](CC(C)C)NC(=O)c1cc2cccc(OC)c2o1 | 70% (active) | 2% (inactive) | 1% (inactive) | 86% (active) | inactive | inactive | inactive | inactive
COc1ccc(CN(C)Cc2ccc(NC(=O)c3cccc4c(=O)c5cccc(C)c5[nH]c34)cc2)cc1OC | 22% (inactive) | 7% (inactive) | -2% (inactive) | 92% (active) | inactive | inactive | inactive | inactive
Cc1sc(C)c(CNCCCNc2cc(=O)c3ccccc3[nH]2)c1Br | 15% (inactive) | -4% (inactive) | -2% (inactive) | 93% (active) | inactive | inactive | inactive | inactive

SMILES | growth inhibition [1] | inhibition [2] | inhibition [3] | growth inhibition [4] | outcome [5] | outcome [6] | outcome [7] | outcome [8]
Cn1cncc1C(=O)Nc1ccc(-c2ccc(-c3nc4ccc(C(F)(F)F)cc4[nH]3)cc2)cc1 | 33% (inactive) | 24% (inactive) | 5% (inactive) | 102% (active) | inactive | inactive | inactive | inactive
CC(=O)N(C)c1ccc(C(=O)Nc2cccc(-c3cccc(-c4nc5ccc(C(F)(F)F)cc5[nH]4)c3)c2)cc1 | 29% (inactive) | 31% (inactive) | -6% (inactive) | 96% (active) | inactive | inactive | inactive | inactive
O=C(/C=C/c1ccc(C(F)(F)F)cc1)N1CCc2cc3nccc(N4CCN5CCC[C@H]5C4)c3cc21 | 21% (inactive) | -7% (inactive) | -1% (inactive) | 86% (active) | inactive | inactive | inactive | inactive
O=C(Nc1ccc(Cl)cc1)c1cccc(CN2CCCN(Cc3cccc(O)c3)CC2)c1 | 43% (inactive) | 14% (inactive) | 3% (inactive) | 98% (active) | inactive | inactive | inactive | inactive
O=C(Nc1ccc(SC(F)(F)F)cc1)Nc1ccnc2ccccc12 | 42% (inactive) | 26% (inactive) | -2% (inactive) | 95% (active) | inactive | inactive | inactive | inactive
O=C(Nc1ccc(CN2CCOCC2)cc1)c1ccc(-c2ccc(Br)cc2)o1 | -4% (inactive) | 3% (inactive) | -2% (inactive) | 92% (active) | inactive | inactive | inactive | inactive
Cc1ccc(C2CCN(CCCCNC(=O)c3ccc(NC(=O)c4ccc(Cl)cc4)cc3)CC2)c(OCC(F)(F)F)c1 | 84% (active) | 32% (inactive) | -4% (inactive) | 99% (active) | inactive | inactive | inactive | inactive
COc1ccc(C(=O)NCCCCN2CCC(c3ccc4c(c3OC)CCCC4)CC2)cc1-c1ccc(C(F)(F)F)cc1 | 56% (active) | 67% (active) | 5% (inactive) | 100% (active) | inactive | inactive | inactive | inactive
COc1ccc(Nc2nccc(-c3cccc(NC(=O)c4cc5cc(F)ccc5[nH]4)c3)n2)cc1 | 37% (inactive) | 3% (inactive) | 5% (inactive) | 92% (active) | inactive | inactive | inactive | inactive
CCOC(=O)c1c(NC(=O)c2ccccc2)sc2c(O)c(CNC3CCCCC3)ccc12 | 98% (active) | 6% (inactive) | 1% (inactive) | 99% (active) | inactive | inactive | inactive | inactive
CN(C)CCN(C)C(=O)c1cc(-c2ccncc2)c(-c2ccc(Cl)c(O)c2)o1 | 34% (inactive) | -11% (inactive) | 0% (inactive) | 97% (active) | inactive | inactive | inactive | inactive
N=C(N)CCN(Cc1ccc(Cl)cc1)c1ccc(Cl)cc1 | 92% (active) | 22% (inactive) | 5% (inactive) | 96% (active) | inactive | inactive | inactive | inactive
COc1ccc2nc(-c3cc(-c4ccc(NC(=O)C(C)C)cc4)cnc3N)[nH]c2c1 | 47% (inactive) | 43% (inactive) | 3% (inactive) | 101% (active) | inactive | inactive | inactive | inactive
CC(C)Cn1c(N)cc(=O)n(C)c1=O | 0% (inactive) | 3% (inactive) | 3% (inactive) | 100% (active) | inactive | inactive | inactive | inactive
O=S(=O)(Nc1cccc(CCN2CCC(N3CCCCC3)CC2)c1)c1cccc2cccnc12 | 17% (inactive) | 0% (inactive) | 1% (inactive) | 98% (active) | inactive | inactive | inactive | inactive
Cc1cccc2[nH]c(-c3cccc(-c4ccc(CN5CCC(C(N)=O)CC5)cc4)c3)nc12 | 9% (inactive) | -1% (inactive) | 4% (inactive) | 89% (active) | inactive | inactive | inactive | inactive
O=C(Nc1ccc(Br)cc1)N1CCC(n2c(-c3ccccc3)nc3cccnc32)CC1 | 86% (active) | 36% (inactive) | 0% (inactive) | 90% (active) | inactive | inactive | inactive | inactive
Cn1c(Nc2nnc(C3CC3)s2)nc2cc(Nc3ccnc(Nc4cccc(CS(C)(=O)=O)c4)n3)ccc21 | 83% (active) | -6% (inactive) | -1% (inactive) | 97% (active) | inactive | inactive | inactive | inactive
O=C(Nc1nccs1)c1cc(-c2cccnc2)nc2ccc(Br)cc12 | 79% (active) | 7% (inactive) | 5% (inactive) | 100% (active) | inactive | inactive | inactive | inactive
